Assay results taken from PubChem BioAssay AID1508600 (Functional Genomics Laboratory (NCATS/FGL), 2020).
The campaign covered roughly 53,000 sequences. About 3,700 (7%) were called active. Only a selection was taken, and actives are over-represented in it overall. A number with no mark means an inactive call.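 The calls were made as follows: active = gene knockdowns whose robust z-score for IL-1 alpha signal is at least 2 or at most -2, so actives lie on both sides; inactive = the rest.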

Test: Components of the Cytosolic LPS Sensing Pathway: Gene Identification via Genome-wide siRNA Screen;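 also: robust z of the log signal after scaling to non-targeting control siRNA wells of the plate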
Conditions: RAW264.7 macrophages, IL-1a HTRF, actives lie on both sides, screened at 100 nM (by protocol), cells primed 5 h with Pam3CSK4 first
Summary of the method: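 Mouse macrophage line RAW264.7 is transfected with siRNA (100 nM final), grown 48h, primed with TLR ligand Pam3CSK4 5 h and given intracellular LipidA 24 h. IL-1a in supernatant is read by HTRF and viability by luminescence.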

| Sequence | z-score |
| --- | --- |
| GGUCACACCCAUAAACUAATT against B630019K06Rik | -0.167 |
| GGAGAAGCUAUGGUAUUACTT against Apc2 | -0.798 |
| CGUGUGAAGUAAAGAUGUUTT against Mrpl57 | 0.212 |
| GGUCCCAGUCAUUAUCCACTT against Gdap1l1 | 2.43 (active) |
| CCUGUUGAGUACUGUGCUGTT against Olfr987 | -0.437 |
| CGAGGACAAAAAUACCGACTT against Supt6 | -1.51 |
| CGACUCCCACCUUUAGGAGTT against Nkx2-5 | 2.5 (active) |
| GGAAAAUGGCAGAAAUGAATT against Vps26a | -1.97 |
| GCGACCAGCAGGUCAAAAUTT against Hoxd12 | 3.09 (active) |
| CCACCUACGUCAACACUAATT against Kcnh6 | -1.8 |
| GCCGUAAGCUAGGAUCUGGTT against 1700065D16Rik | 0.787 |
| GCAACUAUGAACAAGAAUCTT against Grm3 | -0.0322 |
| GCAGAACCGCCAACCAACATT against Smarcc2 | -2.03 (active) |
| GGUACAGGAAACUCAAAUATT against Lrrc4 | 0.318 |
| GCUUUUAAAGCAUGGGCAGTT against Alb | 2.44 (active) |
| GGAACAGCGGCUAACUUAUTT against Asic4 | 1.4 |
| GCAGUAACUGUGUCAAAAUTT against Zan | 0.879 |
| GGUCAGAAGAGAUCAAAAGTT against Ttc23 | -0.0386 |
| GGAAGACAUGAAAUUGUUCTT against Psma3 | -2.69 (active) |
| GGUAUCAUCUAUAGAGACUTT against Prkch | -0.265 |
| CCCAAUACAUGAGCUUCUGTT against Ch25h | -0.209 |
| GGAAGUCCAUCUCUUUUGCTT against Olfr56 | 0.213 |

| Sequence | z-score |
| --- | --- |
| GGGUAACACCUCAAGUUCATT against Rhag | 2.33 (active) |
| GGAAUGUACCCAUAAAAGUTT against Nudt19 | 0.988 |
| GGAUUGUUAGCAAAGAAAGTT against Aco1 | -0.0776 |
| GGAAAAUGUCCGUAAAAGGTT against Dtx2 | 0.196 |
| CCAUACAGAUCGCACCCUGTT against Txndc15 | -2.15 (active) |
| CCGCACAGACCAUAGUAGATT against Pudp | 0.261 |
| CGGUUCUUCCAUCAAAUGGTT against Prodh | 1.07 |
| CCGUGGGAUUUAAGAUAUCTT against Rab34 | -0.931 |
| CCUUUUACACUCUAGUAUGTT against Ptger4 | -0.349 |
| GGCAAUUCAAACAAUGCAGTT against Orm1 | -1.41 |
| CCUACCGUUACCUAAGUGATT against Kcnj5 | -1.15 |
| GGAAAAACUACCAAGAGGATT against Pigp | 2.32 (active) |
| GGAGUUUGAACAUAUGAAGTT against Rcn1 | -0.417 |
| GGUGGAGUCUGAACUUAAUTT against Nfatc4 | -0.0623 |
| GGACAAGACCAUCUUCGAUTT against Sectm1a | 0.21 |
| GCCCAUAUCGGAGAAGAUUTT against Cap2 | -1.97 |
| GCCUCGAUUGGCCACAUUUTT against Atp5l | 4.61 (active) |
| GGCUUUAAUGUGUCAGUACTT against Slc25a5 | -0.228 |
| GGCACAGAAUAUCCACCACTT against Olfr283 | -1.01 |
| GGAAGAACGACAAGAACAUTT against Tgfbr2 | 1.02 |
| GGACUUUGUAACUAAUACCTT against Slco2b1 | 0.914 |
| GAUACAGACCUUGCUCUUCTT against Olfr714 | -0.421 |

| Sequence | z-score |
| --- | --- |
| GACACCUACUUCAUUGGCCTT against Olfr1245 | -1.23 |
| GGCAUGUGGAAAACCUCCUTT against Lrrc46 | -0.413 |
| GGUUUUAGAAUUCUGGACGTT against Plppr2 | 0.243 |
| GCCUUGAUCCUACUGUAACTT against Amigo3 | 2.12 (active) |
| GGAUCACUUUUAGUUUUCUTT against C230013L11Rik | -0.0242 |
| GCAAGCACGGAGAACCAAUTT against Selenoi | -0.212 |
| CGAAUGCUUAUUUAGGUUGTT against Kpna4 | -0.387 |
| GGACAUCUCCUUGAUCUUGTT against Slc1a5 | -0.95 |
| GGUUUUGCCAAGGACGCAGTT against Ngf | 0.124 |
| GGAAUUUUCUGGAAAUCCATT against Tctn2 | -0.111 |
| GGAAAAAGAGCUUUUGGUCTT against Piwil2 | 0.528 |
| GUUCCUGCUGAUCAAGGACTT against Nsmce3 | 0.2 |
| GGGAAUUUUUGUGGGUGAATT against Bbs2 | -0.541 |
| GCUGUGAAAACGCAGUUACTT against Ccser2 | 1.77 |
| GGUAUCUGUGCAAGGGCAATT against Defb5 | 2.07 (active) |
| GGAUAAGGAGAUGAAUUCCTT against Aard | 1.01 |
| GAUCACACUGAAAUCAUCATT against Nudt11 | -1.71 |
| CGUUUGUUACUCUUCAGCUTT against Olfr1461 | -1.07 |
| GGCAGGUUUUUGACAACUUTT against Fxyd4 | 3.2 (active) |
| GGUACAUCUAUUUCUUGUUTT against Ncam2 | -1.2 |
| GGUUCUUUUAUGGAUGACATT against Prkaa2 | -0.964 |
| GGGACUUAUGUCCAGGAAGTT against Agap3 | -1.09 |

| Sequence | z-score |
| --- | --- |
| CCAGGUGAAUUAAUAGUCUTT against Stk4 | 0.93 |
| CCCACAGGGAUUUAUUUAUTT against Slc37a1 | -0.362 |
| GGCAAACCUGCUUCUGCUATT against Prss52 | -1.27 |
| CCAUGGUCUAGCACAGUGGTT against Cpn2 | -0.079 |
| GGAGUCCUGAAGAAUAAAGTT against Tff3 | -0.0657 |
| GGGUUUUUCAUAAACAAAGTT against Pdcd1lg2 | -1.46 |
| GGUGUCCAGUCAAUAAGAGTT against Msx3 | -0.0298 |
| GGUAGUGUCUAACUUCUGGTT against Zkscan17 | 2.13 (active) |
| CCACUUCUUUCCAUGAACUTT against Slc6a4 | 0.7 |
| GCCAAUGCCCUUGUGCAAATT against Olfr344 | 0.301 |
| GGAAUGUUACAUUUCAGUUTT against Adam1a | 2.15 (active) |
| GCGUGAACGGAUAAAAAAUTT against Figla | 1.09 |
| GAGAACAAGCCUAAGCCCATT against V1rb5 | 1.44 |
| GGUUCAACGCAAAGUUCGCTT against Aldh4a1 | 0.347 |
| GCACUUCUACCGGAAAGUUTT against Mad2l1bp | -0.761 |
| GCAGUAGGUUGCACACAUATT against Art1 | -2.11 (active) |
| GGAAGCAUUGAAGAUAAGATT against Topbp1 | -0.273 |
| GGUCACCUUAACCGAGAAGTT against Phkg1 | 0.19 |
| GGCGACAAAAAGGCUAAGCTT against Khnyn | 0.437 |
| GGAGAAGAAAAAGCGGUACTT against Plxnb2 | 2.71 (active) |
| CCUCGUAGGGCCUAUGGUATT against Cyth4 | -2.17 (active) |
| GGAUUAGGAUCAGCAGGAUTT against Accs | 1.01 |

| Sequence | z-score |
| --- | --- |
| GGCACAUUGCUGAAGCCCATT against Aldoa | -2.42 (active) |
| GCCAAACUAUCAGAGAUGGTT against Slc38a7 | 0.0528 |
| GCGAAGUUACUACAGACGUTT against Slc39a1 | -0.124 |
| GGGCACACCCAUGAAGACATT against Hnf1a | 4.58 (active) |
| GGUAUCCAAGAAAACCUAUTT against Tnmd | 0.475 |
| GCUUUAUUGACACGACCCGTT against Rbm19 | 0.184 |
| CCAUCCCAUAUGUUCCGGUTT against Ptms | 0.94 |
| GCCCAAGGAGGCAUUGAUATT against Fbxo8 | -0.653 |
| GGCAGAUGUAUGAAAUCUUTT against Fancc | -0.196 |
| GGCAUGACUGGACUGAAAATT against Ythdf3 | -0.976 |
| GGACUGAUAGAGGACUUCCTT against Bloc1s6 | -0.56 |
| CCUUCUUGAAAACUCCAAGTT against Lum | -0.862 |
| GGCAUGGAAUGAGCUUUUCTT against Nr2e3 | 3.83 (active) |
| CCAUUCCAAAGGUAUUAGCTT against Olfr619 | -0.244 |
| GGAGGAACCCUCAUUUUAGTT against Prxl2c | -0.897 |
| GGUCACGAUGUAGCACGCUTT against Mtg1 | 0.996 |
| GGAAAUGAUACCUUACCACTT against Zfp715 | 0.162 |
| GGGUGAAUUUCCACCUUAUTT against Sgce | -0.521 |
| CCUAUUACUCAAACACAGATT against Arl5b | -0.257 |
| CCUGUUAAUGACACCCACGTT against Slc37a2 | -0.886 |
